Most compounds without a hit are left out; they make up all but 21% or so of the library.
CHX counter = counter-screen for Shiga toxin inhibitors: cycloheximide protein synthesis inhibition; cell reporter, cycloheximide protein synthesis inhibition counterscreen; max response, %; actives 12% (n = 300,000); in the data active = max response mostly above about 13%, no sharp cut-off; inactive = mostly below about 14%; also: read at 38.3 µM for the half of the compounds with a filed dose; 0% is about no effect
Pf growth 48h = inhibits P. falciparum growth in the first generation, 48 h. Potency, µM (series often up to 28.7 µM), inactives show top-dose activity change, negative = inhibition, most hits filed as inhibitors. AID 504832. P. falciparum luciferase growth in erythrocytes, 48 h. actives 5.9% (n = 310,000); also: potency is read from the fitted curve at half-maximal effect; % is scaled to controls: 0 for no effect and ±100 for the full control effect
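Growth was read as firefly luciferase luminescence after a 48 h, 37 C, 5% CO2 exposure of compounds to reporter-bearing P. falciparum cultures (0.1% parasitemia, 2% hematocrit final) in Albumax-supplemented RPMI 1640.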
Shiga toxin inh = Shiga toxin inhibition | Vero cells, Shiga toxin protein synthesis inhibition reporter | inhibition, % at 38.7 µM | actives 9.2% (n = 290,000); in the data active = inhibition mostly above about 28%, no sharp cut-off; inactive = mostly below about 43%; also: 0% is about no effect
Pf growth 96h = P. falciparum growth inhibition at 96 hour, primary screen for plastid delayed-death inhibitors; P. falciparum luciferase reporter growth, 96 h; Potency, µM (doses to about 28.7 µM), inactives show at the highest dose activity change, negative = inhibition, most hits filed as inhibitors; actives 6.9% (n = 320,000); AID 504834; also: potency is read from the fitted curve at half-maximal effect; % is scaled to controls: 0 for no effect and ±100 for the full control effect
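Parasite growth measured via integrated firefly luciferase reporter in P. falciparum. Infected erythrocytes at 2% hematocrit, 0.05% parasitemia final were treated 96 hours at 37 C under 5% CO2, and luminescence was read.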
Numbers without * were called inactive; i = inactive; ? = inconclusive; . = not tested or not shown; [ ] = another dose, or the depositor's remark. Unless noted, calls follow the shape of the dose curve; as a rule, active = well fitted inhibition curve with a large enough effect; inconclusive = small, poorly fitted or top-dose-only effect, or another doubt; inactive = no such curve, though single readings can be large or run the other way.

SMILES	CHX counter	Pf growth 48h	Shiga toxin inh	Pf growth 96h
Cc1ccc(C)c(C(C)NC(=S)NCc2ccc(F)cc2)c1 (stereo not drawn)	7	3.3µM*	9	33%
COC(=O)Cn1ncc2c3ccccc3n(C)c2c1=O	25*	38%	43*	?
COc1ccc(NC(=O)Nc2nnc(-c3ccccc3F)s2)cc1	-1	5%	-4	?
COc1ccc(/C=N\NC(=O)C2=NNC(=O)C2C)cc1 (stereo not drawn)	25*	324%	42*	317%
NS(=O)(=O)c1ccc(CNC(=S)NC2CCCC2)cc1	2	4%	-11	13µM*
CCOc1cccc(C(=O)Nc2ccc3oc(Cc4ccc(Cl)cc4)nc3c2)c1	1	.	9	.
CNC(=O)c1sc2nc(-c3ccc(OC)cc3)cn2c1C	86*	.	146*	7%
Cc1cccc(C)c1NC(=O)c1cccc(N2C(=O)C3CCC(C)CC3C2=O)c1 (stereo not drawn)	6	0%	17	?
C/C(=N\N=C(N)N)c1cccc([N+](=O)[O-])c1	-5	7%	-2	?
O=[N+]([O-])c1cc(Cl)c(O)c(-[n+]2c(-c3ccccc3)cc(-c3ccccc3)cc2-c2ccccc2)c1	2	?	-2	?
O=C(COC(=O)CCc1nc2ccccc2s1)NCc1ccco1	-5	25%	-2	35%
CCOC(=O)Cc1csc(NC(=O)c2cc(C)c(C)s2)n1	.	29%	.	36%
N#Cc1ccc(C(=O)OCC(=O)N2CCOCC2)cc1	-4	22%	-6	35%
Cc1sc2ncnc(N3CCC(C(=O)N(C)CC(=O)Nc4ccccc4Cl)CC3)c2c1C	-2	?	-11	?
COc1ccc(C(CCO)NC(=O)c2cccs2)cc1OC (stereo not drawn)	-3	61%	-12	?
CC(C)(C)C(=O)NC(=S)Nc1sc2c(c1C#N)CCCCC2	19*	19%	38	19%
CCN1CCN(C(=O)c2cc(-c3ccco3)nc3ccccc23)CC1	.	0%	.	14%
CC(=O)O[C@@]12CO[C@@H]1C[C@@H](O)[C@@]1(C)C(=O)[C@H](O)C3=C(C)[C@@H](OC(=O)[C@H](O)[C@@H](NC(=O)c4ccccc4)c4ccccc4)C[C@@](O)([C@@H](OC(=O)c4ccccc4)C12)C3(C)C (stereo partly drawn)	-3	?	-5	0.046µM*
CCOc1ccc(NS(=O)(=O)c2ccc3c(c2)n(C)c(=O)n3C)cc1	11	-2%	5	?
Cc1ccc(-c2cn(CCN)c(-c3ccc(Cl)nc3)n2)cc1	.	10µM*	.	-5%
CCOc1ccc(/C=C/C(=O)NC2CCCCC2)cc1	18*	21%	.	?
COc1ccccc1NC(=O)NC1(C(=O)N2CCCCC2)CCCCC1	-9	-2%	-2	-12%
CCc1ccc(OCc2nnc(SCC(=O)NCc3ccco3)o2)cc1	-3	?	-6	8%[5.75 µM]
Cc1cc(C2=NNC(=NC3CC3)SC2)c(C)n1-c1c(C)n(C)n(-c2ccccc2)c1=O	1	-2%	-9	1%
COc1ccc(S(=O)(=O)Nc2ccccc2OC)cc1NC(=O)Cc1cccs1	5	-3%	-9	-16%
SMILES	CHX counter	Pf growth 48h	Shiga toxin inh	Pf growth 96h
O=C(Nc1ccc2c(c1)OCO2)C1CC(c2ccccc2Cl)=NO1 (stereo not drawn)	20	96%	48*	4%
c1ccc(C2CC(c3cccs3)=NN2c2ccccc2)cc1 (stereo not drawn)	33*	10µM*	94*	10µM*
O=C(CNC(=O)c1cccs1)NC1=NCCS1	42*	133%	21*	35%
CSc1ccc(CNc2ccccc2)cc1	29*	53%	61*	3%
Cc1c(C(=O)N2CCCC2)oc2ccc(Br)cc12	35*	49%	42*	0%
COc1ccc(S(=O)(=O)N2CC(C)N(C(=O)N(C)C)C2C(C)C)cc1 (stereo not drawn)	-4	3%	-4	12%
Cc1ccc(CNC(=O)CCc2c(C)nn(-c3ccc(N4CCOCC4)nn3)c2C)cc1	-1	13%	-5	?
O=c1oc2ccc(F)cc2c2c1C1O[C@](c3ccsc3)(Cc3c1ccc1ccccc31)O2	5	?	i	18%[5.75 µM]
CCCOc1ccc(/C=N/NC(=O)c2nnn(-c3nonc3N)c2-c2cccs2)cc1OC	27	13µM*	23	12µM*
CC(C)Cn1c(CCC(N)=O)nnc1SC(C)C(=O)Nc1ccc2c(c1)OCO2 (stereo not drawn)	.	-5%	.	11%
O=C(NCC1CCCN1S(=O)(=O)c1cccs1)c1cccc(Cl)c1 (stereo not drawn)	.	?	.	-8%
COCCCn1c(=O)c2sccc2n2c(CCCC(=O)N3CCN(c4ccccn4)CC3)nnc12	-1	?	3	46%
Cc1cccc(NC(=O)NCC2CC2)c1	14*	48%	37	35%
Cc1nnc(Sc2cc(C(=O)NC3CC3)c3ccccc3n2)s1	2	-4%	-21	-6%
